From PubChem BioAssay (Tox21)
Inconclusive results are not listed. A call without a number means that no potency is given here. Calls of active or inactive are those of the source. Calls come from the whole dose curve; as a rule, active = well fitted curve in the direction sought with a large enough effect in the repeat runs; inconclusive = weak or mixed curves; inactive = no such curve, though single readings can be large; an effect the other way counts as inactive or inconclusive.

Assay: Caspase-3/7 induction in CHO-K1 cells by small molecules, qHTS cell viability counter screen (AID 1346979); note: nearly all actives have a fitted effect of over 35% in size
Conditions: CellTiter-Fluor fluorescence, 17 h; series mostly up to 92.4 µM
How it was run: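 To flag cytotoxic compounds, treated CHO-K1 wild-type cells were given CellTiter-Fluor at 16hr and read fluorescently after 1hr at 37C; the caspase-3/7 luminescence was measured in these same wells.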
Potency is the fitted concentration of half-maximal effect.

Row | SMILES | Potency
1 | CCCCN1CCCC1C(=O)Nc1c(C)cc(C)cc1C (stereo not drawn) | inactive
2 | CC(CO)CO | inactive
3 | COc1cc(C(=O)NC2CCN(C)CC2)ccc1Nc1ncc2c(n1)N(C1CCCC1)CC(F)(F)C(=O)N2C | 0.499 µM (active)
4 | CC(C)C[C@H](NC(=O)[C@H](CCc1ccccc1)NC(=O)CN1CCOCC1)C(=O)N[C@@H](Cc1ccccc1)C(=O)N[C@@H](CC(C)C)C(=O)[C@@]1(C)CO1 | 0.0944 µM (active)
5 | COc1cc(Nc2c(C#N)cnc3cc(OCCCN4CCN(C)CC4)c(OC)cc23)c(Cl)cc1Cl | 29.8 µM (active)
6 | O=C(O)CCc1nc(-c2ccccc2)c(-c2ccccc2)o1 | inactive
7 | O=C1C(=O)c2ccccc2C(O)=C1C1CCC(c2ccc(Cl)cc2)CC1 (stereo not drawn) | 16.8 µM (active)
8 | C=CC(=O)[O-].C=CC(=O)[O-].[Zn+2] | inactive
9 | c1ccc(C[n+]2cccc3ccccc32)cc1 | inactive
10 | C(=C\c1ccccc1)/c1ccccc1 | inactive
11 | CCC1CO1 (stereo not drawn) | inactive
12 | CC1(CN2CCC(n3c(=O)[nH]c4ccccc43)CC2)OCc2ccccc2-n2cccc21 (stereo not drawn) | 29.8 µM (active)
13 | Brc1cc2ccccc2c2ccccc12 | inactive
14 | O=c1cc(-c2ccccc2)oc2ccc3ccccc3c12 | 54.5 µM (active)
15 | CC1(C)O[C@@H]2C[C@H]3[C@@H]4C[C@H](F)C5=CC(=O)C=C[C@]5(C)[C@H]4[C@@H](O)C[C@]3(C)[C@]2(C(=O)CO)O1 | inactive
16 | CCOC(=O)c1ccc(O)c(O)c1 | inactive

Row | SMILES | Potency
17 | O=[N+]([O-])c1ccc(O/N=C/c2cc(Br)c(O)c(Br)c2)c([N+](=O)[O-])c1 | 15.3 µM (active)
18 | O=[N+]([O-])c1ccc(Nc2ccc(Nc3ccccc3)c(S(=O)(=O)O)c2)c([N+](=O)[O-])c1 | 54.5 µM (active)
19 | CN1CCCN=C1COC(=O)C(O)(c1ccccc1)C1CCCCC1 (stereo not drawn) | inactive
20 | COC(=O)[C@H]1[C@H]2C[C@@H]3c4[nH]c5cc(OC)ccc5c4CCN3C[C@H]2C[C@@H](OC(=O)/C=C/c2ccc(O)c(OC)c2)[C@@H]1OC | 26.6 µM (active)
21 | O=C1CCCCCCCCCCOCCCCO1 | inactive
22 | c1csc(SSc2cccs2)c1 | 34.4 µM (active)
23 | NC1[C@H]2CN(c3nc4c(cc3F)c(=O)c(C(=O)O)cn4-c3ccc(F)cc3F)C[C@@H]12 (stereo partly drawn) | 3.76 µM (active)
24 | Cc1cc(C)cc(N)c1 | inactive
25 | CCCCC(CC)COP(=O)(O)O (stereo not drawn) | inactive
26 | COc1ccccc1N1CCN(CCCCNC(=O)c2ccc(-c3ccc(C(C)=O)cc3)cc2)CC1 | inactive
27 | Cc1cc(O)ccc1O | 31 µM (active)
28 | CO/N=C(/C(=O)N[C@@H]1C(=O)N2C(C(=O)O)=C(COC(N)=O)CS[C@H]12)c1ccco1 | inactive
29 | CCC(=O)C1CC(C(C)C)CC=C1C (stereo not drawn) | inactive
30 | CCOC(C)=O | inactive
31 | CN(C)CCN1C(=O)c2ccccc2N(C)c2ccccc21 | inactive

Assay: Caspase-3/7 induction in CHO-K1 cells by small molecules, qHTS assay (AID 1346980); note: nearly all actives have a fitted effect of over 15% in size
Conditions: CHO-K1 caspase-3/7 induction, Caspase-Glo luminescence, 17 h; series mostly up to 92.4 µM
How it was run: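 Wild-type CHO-K1 cells exposed to compounds for 17hr at 37 C, 5% CO2. Caspase-3/7 activity then measured by Caspase-Glo 3/7 luminescence after 30min at room temperature.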

Row | SMILES | Potency
32 | Cc1ccccc1S | inactive
33 | CCCCN1CCCC1C(=O)Nc1c(C)cc(C)cc1C (stereo not drawn) | inactive
34 | CC(CO)CO | inactive
35 | CC(C)C[C@H](NC(=O)[C@H](CCc1ccccc1)NC(=O)CN1CCOCC1)C(=O)N[C@@H](Cc1ccccc1)C(=O)N[C@@H](CC(C)C)C(=O)[C@@]1(C)CO1 | 0.0473 µM (active)
36 | COc1cc(Nc2c(C#N)cnc3cc(OCCCN4CCN(C)CC4)c(OC)cc23)c(Cl)cc1Cl | inactive
37 | O=C(O)CCc1nc(-c2ccccc2)c(-c2ccccc2)o1 | inactive
38 | CCOC(=O)C1=C(C)NC(C)=C(C(=O)OC)C1c1cccc(Cl)c1Cl (stereo not drawn) | inactive
39 | O=C1C(=O)c2ccccc2C(O)=C1C1CCC(c2ccc(Cl)cc2)CC1 (stereo not drawn) | inactive
40 | C=CC(=O)[O-].C=CC(=O)[O-].[Zn+2] | inactive
41 | c1ccc(C[n+]2cccc3ccccc32)cc1 | inactive
42 | C(=C\c1ccccc1)/c1ccccc1 | inactive
43 | CCC1CO1 (stereo not drawn) | inactive
44 | CC1(CN2CCC(n3c(=O)[nH]c4ccccc43)CC2)OCc2ccccc2-n2cccc21 (stereo not drawn) | inactive
45 | Brc1cc2ccccc2c2ccccc12 | inactive
46 | O=c1cc(-c2ccccc2)oc2ccc3ccccc3c12 | inactive
47 | CC1(C)O[C@@H]2C[C@H]3[C@@H]4C[C@H](F)C5=CC(=O)C=C[C@]5(C)[C@H]4[C@@H](O)C[C@]3(C)[C@]2(C(=O)CO)O1 | inactive
48 | CCOC(=O)c1ccc(O)c(O)c1 | inactive
49 | O=[N+]([O-])c1ccc(O/N=C/c2cc(Br)c(O)c(Br)c2)c([N+](=O)[O-])c1 | inactive
50 | O=[N+]([O-])c1ccc(Nc2ccc(Nc3ccccc3)c(S(=O)(=O)O)c2)c([N+](=O)[O-])c1 | inactive

Row | SMILES | Potency
51 | CC(C)(O)c1ccc(CNC(=O)c2cccnc2Oc2ccc3nonc3c2)cc1 | inactive
52 | Cc1[nH]cnc1CN1CCc2c(c3ccccc3n2C)C1=O | inactive
53 | CN1CCCN=C1COC(=O)C(O)(c1ccccc1)C1CCCCC1 (stereo not drawn) | inactive
54 | O=c1[nH]c2ccc(Cl)cc2o1 | inactive
55 | COC(=O)[C@H]1[C@H]2C[C@@H]3c4[nH]c5cc(OC)ccc5c4CCN3C[C@H]2C[C@@H](OC(=O)/C=C/c2ccc(O)c(OC)c2)[C@@H]1OC | inactive
56 | O=c1cc(-c2ccccc2)oc2cc(O)cc(O)c12 | inactive
57 | O=C1c2ccccc2C(=O)c2c(O)c(O)cc(O)c21 | inactive
58 | NC1[C@H]2CN(c3nc4c(cc3F)c(=O)c(C(=O)O)cn4-c3ccc(F)cc3F)C[C@@H]12 (stereo partly drawn) | inactive
59 | Cc1cc(C)cc(N)c1 | inactive
60 | CCCCC(CC)COP(=O)(O)O (stereo not drawn) | inactive
61 | COc1ccccc1N1CCN(CCCCNC(=O)c2ccc(-c3ccc(C(C)=O)cc3)cc2)CC1 | inactive
62 | Cc1cc(O)ccc1O | inactive
63 | CCC(C)(C)OC | inactive
64 | FC(F)(F)c1ccccc1Cl | inactive
65 | CO/N=C(/C(=O)N[C@@H]1C(=O)N2C(C(=O)O)=C(COC(N)=O)CS[C@H]12)c1ccco1 | inactive
66 | CCC(=O)C1CC(C(C)C)CC=C1C (stereo not drawn) | inactive
67 | CCOC(C)=O | inactive
68 | CN(C)CCN1C(=O)c2ccccc2N(C)c2ccccc21 | inactive
